From PubChem BioAssay
Shown are actives, neighbours in structure and some others; about 1.9% of the full set was active somewhere.
TNAP act DEA = human TNAP activation, intermediate phosphate acceptor; P05186; purified TNAP, CDP-star luminescence, 100 mM DEA, 30 min; stronger effect = higher value; scale: 0 levamisole-inhibited, 1 vehicle-only enzyme; AID 813; 64,000 tested, under 10 active; activation factor at 20 µM;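 active = activation factor of at least 2 at 20 µM, relative to controls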
Her2 expr inh = lowers expression of human Her2 kinase. SKBR-3 HER2 protein level, AlphaScreen, 18-24 h; stronger effect = lower value. HER2 level % of control, % at 10 µM. AID 645. actives 0.69% (n = 65,000). P04626;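 active = HER2 level under 5% of the carrier-only control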;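 also: 100% = DMSO carrier and 0% = 500 nM PU-H71 HSP90 inhibitor; lower value means stronger loss of Her2 protein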
S1P1 ag-PAM = S1P1 (human) agonism or agonism potentiation; P21453; AID 449; activation, % at 9.5 µM; actives 0.57% (n = 56,000); S1P1 CRE-bla cells, forskolin, beta-lactamase FRET, potentiator mode; S1P1 agonist co-added at EC20, 2 nM; 100% = saturating reference agonist, 0% = basal;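 active = activation above a cutoff set at the mean activation of all tested compounds plus 3 SD, cut at about 54% in these data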;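 also: forskolin at 4 µM as EC80 and the EC20 agonist is SEW2871; 100% = SEW2871 at its EC100 plus forskolin at EC80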
SKBR3 24h inh = SK-BR-3 proliferation inhibitors; SK-BR-3 viability, CellTiter-Glo ATP luminescence, 24 h; stronger effect = lower value; viability, % at 10 µM; actives 0.47% (n = 41,000); AID 847;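 active = viability at or below the median of all test compounds minus 3 SD, in both replicates if run twice, cut at about 45% in these data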;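 also: 100% = median untreated cell wells and 0% = median positive control drug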
BAP1 inh = blocks human BAP1 ubiquitin-AMC hydrolysis; recombinant BAP1, Ub-AMC hydrolysis fluorescence kinetic; stronger effect = lower value; AID 436; activity remaining (% of control), % at 20 µM; Q92560; actives 0.48% (n = 72,000);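 active = activity remaining at or below 50% of control, provided the compound also passes the data quality filters; inactive = the rest, including low values that fail the filters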;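 also: 100% = DMSO wells rate and 0% = substrate alone blank rate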
Hsp90 inh = displaces geldanamycin probe from tumor Hsp90; P07900; NCI-N417 lysate Hsp90, Cy3B-geldanamycin FP displacement; inhibition, % at 30 µM; actives 0.35% (n = 64,000);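 active = inhibition above 50%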;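 also: 0% = tracer plus lysate wells and 100% = tracer alone without lysate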
Active calls of the source: *; u = inconclusive; x = not tested or not shown.

SMILES	TNAP act DEA	Her2 expr inh	S1P1 ag-PAM	SKBR3 24h inh	BAP1 inh	Hsp90 inh
Cc1cc(NC(=O)CCS(=O)(=O)c2nc(-c3ccccc3)cc(C(F)(F)F)n2)no1	0.9	x	x	39*	69	-3
CCn1c2ccccc2c2cc(N)ccc21	0.9	93	10	112	565	15
COC(=O)c1cc(CSc2nnc(-c3ccccc3)c(-c3ccccc3)n2)oc1C	x	75	96*	x	x	-1
COC(=O)c1nnc(-c2ccccc2)c(-c2ccccc2)n1	0.9	100	x	104	x	x
Cc1ccc(S(=O)(=O)N2CCCN(S(=O)(=O)c3ccc4c(c3)OCCO4)CC2)cc1	1	112	21	105	84	-1
Cc1cc(C(C)(C)C)c(O)c(C)c1CC1=NCCN1	0.9	123	4	102	187	-3
COc1ccc(OC)c(-c2nc3c(C)n[nH]c(=O)c3[nH]2)c1	0.9	48	26	106	61	0
Cn1nc(C(C)(C)C)cc1C(=O)NCc1ccc(N2CCCC2=O)cc1	0.9	84	56*	93	86	-1
COc1ccc(OC)c(N2C(=O)[C@@H]3C(c4ccccc4Cl)=NO[C@@H]3C2=O)c1	0.9	120	-9	111	77	2
Cc1cc(N2CCN(C(c3ccccc3)c3ccccc3)CC2)n2ncnc2n1	0.9	100	70	82	101	-1
COCCCN1C(=O)C(O)=C(C(C)=O)C1c1cccc(F)c1 (stereo unspecified)	1	-16*	15	77	96	0
CC(C)C(=O)N(Cc1cc2ccccc2[nH]c1=O)C(C)(C)C	0.9	-27*	-2	95	97	-4
O=C1CCC(=O)N1c1ccc(CSc2nc3ccccc3[nH]2)cc1	0.9	129	-15	100	93	0
O=C(CSc1nnc(Cc2csc(Nc3cccc(Cl)c3)n2)o1)N1CCc2ccccc21	0.9	90	78*	86	59	-3
COc1ccc(OCCn2c(=N)n(CCO)c3ccccc32)cc1	0.9	80	-5	90	104	1
COc1ccc(C=Nc2ccc3ncccc3c2)cc1	x	x	x	x	54	x
Clc1ccc(OCCN2CCN(c3ncnc4sccc34)CC2)cc1	0.9	115	115*	x	107	-4
CN(C)c1cc(NC(=O)CN2CCOCC2)c2ccccc2n1	0.8	88	-28	x	42*	-1
O=C(CSC1=NCCS1)Nc1ccnc2ccccc12	0.9	93	109*	88	91	0
COc1ccccc1CN(Cc1cc2cc(C)ccc2[nH]c1=O)Cc1nnnn1CC1CCCO1 (stereo unspecified)	0.9	89	-25	37*	82	-3
C=CCn1c(SCCCC)nc(O)cc1=O	0.9	104	8	x	102	-2
Cc1cccc2cc(C#N)c(NCCNC(=O)NC3CCCCC3)nc12	1	97	-5	100	x	3
COc1ccc(CCN2CCC(Nc3nc4ccccc4n3Cc3ccc(F)cc3)CC2)cc1	1	-11*	3	24*	149	-1
N#Cc1ccc(NC(=O)Nc2ccc(Cl)cc2)cc1	1	38	129*	144	80	0
O=C(CCCc1ccccc1)NCc1cn2ccsc2n1	0.9	69	-18	x	85	-3
SMILES	TNAP act DEA	Her2 expr inh	S1P1 ag-PAM	SKBR3 24h inh	BAP1 inh	Hsp90 inh
CCOC(=O)C(C(=O)OCC)c1cc(Br)c2noc3c2c1C(=O)c1ccccc1-3	0.9	-5.2*	x	26*	x	x
CCOC(=O)c1sc2nc(NC(=O)C3CC3)sc2c1C	0.9	49	-13	x	88	1
OCCCc1nc2n(n1)C(c1ccccc1)C=C(c1ccc(F)cc1)N2 (stereo unspecified)	x	-30*	13	98	80	-2
COCCN(CCOC)S(=O)(=O)c1ccc(C(=O)Nc2nnc(C3CC3)o2)cc1	0.9	117	-3	82	108	0
C=CCN1C(=Nc2cccnc2)SCC1(O)c1ccc(C)cc1 (stereo unspecified)	1	36	77*	x	103	-5
COc1ccc(C(CC(=O)NC(C)(C)C)n2cccc2)cc1 (stereo unspecified)	0.9	70	-4	x	103	-4
Cn1nc(CC(=O)Nc2ccc3c(c2)OCCO3)c2ccccc2c1=O	0.8	80	92*	69	97	0
CN1CCc2cc(O)c(O)cc2C(c2ccccc2)C1 (stereo unspecified)	x	x	x	x	99	59*
CC(C)c1ccc2oc(-c3ccc(NC(=O)c4ncn[nH]4)cc3)nc2c1	1	105	55	95	160	-4
CCC1CCCN1Cn1cnc2c([nH]c3ccccc32)c1=O (stereo unspecified)	0.9	120	-16	x	63	-4
N#C/C(=C\c1c[nH]c2ccccc12)C(=O)c1ccc(O)c(O)c1	x	x	x	x	68	72*
CN1CCN(CCCNc2nc3ccccc3c3nc(-c4ccccc4)nn23)CC1	0.9	-10*	-12	x	124	-3
O=C(Nc1ccc(Cl)cc1)N1CCC(c2nc(-c3ccc(F)cc3)no2)CC1	1	75	57*	76	97	7
Cc1ccc(S(=O)(=O)N2CCN(C(=O)N3CCOCC3)C2C)cc1 (stereo unspecified)	0.8	-30*	-13	73	102	3
Clc1ccccc1C1=Nn2c(nnc2-c2ccncc2)SC1	1	37	75*	90	95	-1
COC(=O)C1=C(C)NC(=O)NC1c1ccc(Cl)cc1 (stereo unspecified)	x	x	x	x	56	x
N=c1n(CCO)c2ccccc2n1CCOc1ccc(Cl)cc1Cl	1	2.4*	19	x	104	0
CC1CN(S(=O)(=O)c2cccc3cnccc23)CCN1 (stereo unspecified)	x	x	x	x	94	2
Cc1c(NC(=O)c2nn(C)c(=O)c3ccccc23)c(=O)n(-c2ccccc2)n1C	0.9	96	-6	x	114	-1
COC(=O)c1sc(S(=O)(=O)N2CCN(c3ccccc3)CC2)c(C(=O)OC)c1C	0.8	-30*	-23	91	69	-1
COc1ccc(CNC(=O)c2ccc(N3CCCC3=O)cc2)cc1	0.9	122	x	x	125	-5
CCCC1(NC(=O)Cc2ccccc2)CCCC1	x	x	x	x	152	x
Cc1cc(C(=O)CSc2nnc(-c3ccccc3)n2C)c(C)n1C	0.8	108	3	x	84	0
COC(=O)C1=C(N)Oc2cc(C)n(C)c(=O)c2C1c1ccc(Cl)c(Cl)c1 (stereo unspecified)	1	3.3*	-8	117	105	3
CCN(CC)c1ccc2c(Cl)c(Br)c(=O)oc2c1	0.9	-27*	49	u	x	-47
